Screens: PubChem, National Center for Advancing Translational Sciences (NCATS)
Pol kappa inh-1 – inhibitors of human DNA polymerase kappa | purified Pol kappa, fluorescent DNA synthesis assay, 10 min | Potency, µM (series often up to 107 µM), for inactives: at the highest dose activity, negative = inhibition, usual class: inhibitors | 400,000 tested, 0.53% active; also: % is scaled to controls: 0 for no effect and ±100 for the full control effect
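10 nM Pol kappa was preincubated with compounds for 15 min at room temperature. Reaction started with 50 nM (final) substrate. Fluorescence read kinetically at 0 and 10 min.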
POLI inh – DNA polymerase iota (human) inhibition; Q9UNA4; Pol iota fluorescent replication assay, 10 min; Potency, µM (doses to about 115 µM), for the others: at the top dose activity, negative = inhibition, actives largely listed as inhibitors; 390,000 tested, 1% active; AID 588590
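Pol iota at 10 nM preincubated 15 min with compounds at room temperature; reaction started with fluorescent substrate, 50 nM final. Fluorescence read kinetically at 0 and 10 min; buffer-only wells as negative control.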
FEN1 inh – human FEN1 inhibition. 390,000 tested, 0.35% active. Potency, µM (titrated, usually from 114 µM), without a hit: top-dose activity change, negative = inhibition, most hits filed as inhibitors. P39748. AID 588795. Recombinant FEN1 flap cleavage, fluorescence, 15 min; also: % is scaled to controls: 0 for no effect and ±100 for the full control effect; nearly all actives have a fitted effect of over 65% in size
Target sequence (P39748 whole entry, looked up): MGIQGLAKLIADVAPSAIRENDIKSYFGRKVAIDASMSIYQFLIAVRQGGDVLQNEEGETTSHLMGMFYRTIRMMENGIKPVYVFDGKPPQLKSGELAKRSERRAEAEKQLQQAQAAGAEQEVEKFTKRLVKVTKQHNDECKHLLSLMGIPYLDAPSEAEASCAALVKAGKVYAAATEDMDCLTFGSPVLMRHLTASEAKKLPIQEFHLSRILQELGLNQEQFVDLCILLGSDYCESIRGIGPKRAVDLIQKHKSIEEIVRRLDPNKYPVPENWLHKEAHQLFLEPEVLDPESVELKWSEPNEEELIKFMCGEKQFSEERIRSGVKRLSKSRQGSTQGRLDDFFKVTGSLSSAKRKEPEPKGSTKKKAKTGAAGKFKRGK
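Steps: FEN1 (10 nM) dispensed; compound added by pin tool; 15 min at room temperature; substrate added to 50 nM final; reads at 0 min and 15 min; data normalized and fitted (four-parameter Hill).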
WRN helicase inh – WRN helicase (human) inhibition. WRN helicase unwinding, fluorescent forked duplex, kinetic. Potency, µM (series often up to 114 µM), without a hit: top-dose activity change, negative = inhibition, usual class: inhibitors. 360,000 tested, 0.46% active; also: % is scaled to controls: 0 for no effect and ±100 for the full control effect; nearly all actives have a fitted effect of over 55% in size
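Fluorescence dequenching readout, ex 525 nm/em 598 nm, kinetic mode: forked duplex DNA (100 nM final) with adjacent fluorophore and quencher unwound by WRN (20 nM final) with 2 mM ATP. Compound preincubation 15 min, room temperature.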
Pol beta inh – DNA polymerase beta (human) inhibition. P06746. 340,000 tested, 1.3% active. AID 485314. Potency, µM (titrated, usually from 114 µM), without a hit: top-dose activity change, negative = inhibition, actives largely listed as inhibitors. Pol beta primer extension/strand displacement, fluorescence kinetic; also: % is scaled to controls: 0 for no effect and ±100 for the full control effect
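Preincubation: enzyme (10 nM) with compound, 15 min, RT. Reaction: substrate added to 50 nM final. Reads: 0 and 10 min. Analysis: normalized, Hill fit.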
Pol eta inh-1 – inhibitors of human DNA polymerase eta | Q9Y253 | recombinant Pol eta, fluorescent DNA replication assay | Potency, µM (top dose mostly 114 µM), for inactives: top-dose activity change, negative = inhibition, actives largely listed as inhibitors | 390,000 tested, 1.2% active | AID 588591; also: % is scaled to controls: 0 for no effect and ±100 for the full control effect
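Pol eta at 10 nM preincubated with compounds 15 min at room temperature; reaction started with fluorescent substrate (50 nM final) and read kinetically at 0 and 10 min.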
Pol kappa inh-2 – confirmation of human DNA polymerase kappa inhibitors; shares compounds with Pol eta inh-1; Potency, µM, actives largely listed as inhibitors; purified Pol-kappa, fluorescent strand-displacement substrate; 920 tested, 76% active; AID 720501
Pol eta inh-2 – Pol eta (human) inhibition, cherry-pick confirmation; 2,600 tested, 64% active; shares compounds with Pol eta inh-1; AID 720502; Potency, µM, hits mostly inhibitors; Pol eta primer extension, TAMRA/BHQ fluorescence, 10 min
The depositor's hits bear a star; ! = not confirmed by another sample; [ ] = another dose, or the depositor's remark. A selection: hits, their analogues and other compounds. The true share with any hit is near 2.4%. Calls follow the shape of the dose curve; as a rule, active = well fitted curve in the direction sought with a large enough effect; inconclusive = small, poorly fitted or top-dose-only effect, or another doubt; inactive = no such curve, though single readings can be large; an effect the other way counts as inactive or inconclusive. Potency is read from the fitted curve at half-maximal effect.

O=[N+]([O-])c1c(NCCCO)cc(Sc2ccc(Cl)cc2)c2nonc12 was read as Pol kappa inh-1 -15%, POLI inh 25%, FEN1 inh inconclusive, WRN helicase inh -10%, Pol beta inh 25% and Pol eta inh-1 -7%.
Cc1ccc(/C=C2\C(=N)N3N=C(CC(=O)N4CCCCC4)SC3=NC2=O)cc1 was read as Pol kappa inh-1 inconclusive, POLI inh inconclusive, FEN1 inh -15%, WRN helicase inh -2%[11.6 µM], Pol beta inh -21%, Pol eta inh-1 inconclusive and Pol eta inh-2 19*.
`Cc1cc(NC(=O)CCC(=O)N(C(C(=O)NC(C)(C)C)c2ccccc2Cl)C(C)(C)C)no1` (centres undefined) gave Pol kappa inh-1 6%, POLI inh 71%, FEN1 inh 5%, WRN helicase inh -7%, Pol beta inh -6% and Pol eta inh-1 -9%.
CC(/C=C\c1cccnc1)=C/C(=O)O was read as Pol kappa inh-1 -13%, POLI inh -11%, FEN1 inh -3%, WRN helicase inh -17%[57.1 µM], Pol beta inh 28µM*!, Pol eta inh-1 20µM*! and Pol eta inh-2 48*.
For CS(=O)(=O)c1ccc(C(=O)OC2CCOC2=O)cc1[N+](=O)[O-] (centres undefined) the results were Pol kappa inh-1 -28%, POLI inh inconclusive, FEN1 inh -10%, WRN helicase inh -5%, Pol beta inh inconclusive, Pol eta inh-1 20µM* and Pol eta inh-2 38*.
O=C(CCS(=O)(=O)c1ccccc1)N1CCN(c2ccccc2F)CC1 was read as Pol kappa inh-1 -3%, POLI inh 23%, FEN1 inh 2%, WRN helicase inh -8%, Pol beta inh -27% and Pol eta inh-1 -23%.
For CCc1ccccc1Nc1nn2c(=O)c3ccc(C(=O)NCc4ccccc4Cl)cc3nc2s1 the results were Pol kappa inh-1 -24%, POLI inh inconclusive, FEN1 inh 12%, Pol beta inh 7% and Pol eta inh-1 4%.
O=C(O)CCCC(=O)Nc1ccc(N2CCCC2)cc1 was read as Pol kappa inh-1 35µM*, POLI inh inconclusive, FEN1 inh -8%, WRN helicase inh -8%[57.1 µM], Pol beta inh -2%, Pol eta inh-1 13µM* and Pol eta inh-2 48*.
Screening COc1cc(NS(=O)(=O)c2ccc3[nH]c4c(c3c2)CCCC4)cc(OC)c1OC returned Pol kappa inh-1 -16%, POLI inh 12%, FEN1 inh 0%, Pol beta inh -5% and Pol eta inh-1 -16%.
For COCCNc1nc2cc(-c3ccccc3C)sc2c(=O)n1C the results were WRN helicase inh 12%.
Screening CCOc1ccccc1NC(=O)CCS(=O)(=O)c1ccc(Br)cc1 returned Pol kappa inh-1 inconclusive, POLI inh 18µM*, FEN1 inh -11%, WRN helicase inh 50µM*, Pol beta inh 10µM*, Pol eta inh-1 18µM* and Pol eta inh-2 24*.
`CC1=C(C#N)C(=O)NC(=O)/C1=C\c1ccc(-c2ccc(C)cc2[N+](=O)[O-])o1` gave Pol kappa inh-1 -13%, POLI inh inconclusive, FEN1 inh -6%, WRN helicase inh inconclusive, Pol beta inh 32µM*, Pol eta inh-1 50µM* and Pol eta inh-2 inconclusive.
For Cc1ccc(C(=O)Nc2nc(-c3ccccn3)cs2)o1 the results were Pol kappa inh-1 -16%, POLI inh -45%, FEN1 inh -2%, WRN helicase inh -10%, Pol beta inh -16% and Pol eta inh-1 -20%.
For Cc1nc(NCc2ccccn2)c2c3c(sc2n1)CCCC3 the results were Pol kappa inh-1 -17%, POLI inh 35%, FEN1 inh -20%, WRN helicase inh 0%, Pol beta inh -9% and Pol eta inh-1 -19%.
`COc1ccccc1C1c2ccc3ccccc3c2Oc2ncn(CCN(C)C)c(=N)c21` (centres undefined) gave Pol kappa inh-1 -2%, POLI inh 32%, FEN1 inh -13%, WRN helicase inh 17%, Pol beta inh 27% and Pol eta inh-1 -22%.
For CCOc1cc(/C=C\c2nc(O)c([N+](=O)[O-])c(=O)[nH]2)ccc1OC(C)CC (centres undefined) the results were Pol kappa inh-1 -2%, POLI inh inconclusive, FEN1 inh -4%, WRN helicase inh -17%, Pol beta inh 3% and Pol eta inh-1 -1%.
For CC(=O)c1cccc(S(=O)(=O)NCCCN2CCOCC2)c1 the results were Pol kappa inh-1 inconclusive, POLI inh 45µM*, FEN1 inh 1%, WRN helicase inh -4%[11.6 µM], Pol eta inh-1 20µM* and Pol eta inh-2 76*.
Screening O=C1c2cccc3c([N+](=O)[O-])ccc(c23)C(=O)N1Cc1cccnc1 returned Pol kappa inh-1 -10%, POLI inh inconclusive, FEN1 inh inconclusive, WRN helicase inh -13%, Pol beta inh 16µM*, Pol eta inh-1 inconclusive and Pol eta inh-2 inconclusive.
`COc1ccc(-c2cc(C(=O)Nc3cnn(Cc4ccc(F)cc4)c3)no2)cc1OC` gave Pol kappa inh-1 -24%, POLI inh 7%, FEN1 inh -1%, Pol beta inh -27% and Pol eta inh-1 -11%.
